# Measured values taken from PMC7862700, “An all-to-all approach to the identification of sequence-specific readers for epigenetic DNA modifications on cytosine”.
# Columns and labels:
# Test in all cases: DAPPL (digital affinity profiling via proximity ligation, sequencing); 10 mM Tris-HCl pH 7.5, 50 mM NaCl, 1 mM DTT, 4% glycerol, room temperature, 30 min; GST-TFs on glutathione beads, 16-mer random dsDNA library, 0.1% formaldehyde crosslink after washing; high values mean tight binding
# Conditions in all cases: protein: recombinant; tags: N-terminal GST; dsDNA, one strand shown
# ELK1 = biological target: T1, ELK1 (Homo sapiens, UniProt P19419 1-428)
# T1 sequence: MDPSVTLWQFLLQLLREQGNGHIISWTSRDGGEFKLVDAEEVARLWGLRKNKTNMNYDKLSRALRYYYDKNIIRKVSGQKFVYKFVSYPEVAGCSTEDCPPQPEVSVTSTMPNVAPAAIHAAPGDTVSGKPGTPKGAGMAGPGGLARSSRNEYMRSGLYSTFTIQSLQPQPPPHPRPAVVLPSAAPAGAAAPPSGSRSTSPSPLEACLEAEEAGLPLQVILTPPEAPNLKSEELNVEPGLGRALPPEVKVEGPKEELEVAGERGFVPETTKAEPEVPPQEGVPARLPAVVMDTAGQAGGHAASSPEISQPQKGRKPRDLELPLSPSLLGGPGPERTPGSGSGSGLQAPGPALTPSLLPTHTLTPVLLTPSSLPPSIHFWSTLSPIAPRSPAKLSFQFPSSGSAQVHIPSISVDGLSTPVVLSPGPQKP
# In short: (§1)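 The binding signal reported is, for every hexamer, its read frequency for a factor over its read frequency for the tag-only sample. Reads came from pools of yeast-expressed, GST-fused human transcription factors on glutathione beads, barcoded with DNA and mixed with that sample, which were incubated with 200 nmole of a random double-stranded 16-mer DNA library in Tris/NaCl/DTT/glycerol buffer at room temperature for 30 min. After washing, the pools were crosslinked with 0.1% formaldehyde, proximity-ligated with BsaI/T4 ligase for 1 h at 37 °C, PCR-amplified and sequenced on an Illumina NextSeq500.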
# ELK3 = biological target: T2, ELK3 (Homo sapiens, UniProt P41970 1-407)
# T2 sequence: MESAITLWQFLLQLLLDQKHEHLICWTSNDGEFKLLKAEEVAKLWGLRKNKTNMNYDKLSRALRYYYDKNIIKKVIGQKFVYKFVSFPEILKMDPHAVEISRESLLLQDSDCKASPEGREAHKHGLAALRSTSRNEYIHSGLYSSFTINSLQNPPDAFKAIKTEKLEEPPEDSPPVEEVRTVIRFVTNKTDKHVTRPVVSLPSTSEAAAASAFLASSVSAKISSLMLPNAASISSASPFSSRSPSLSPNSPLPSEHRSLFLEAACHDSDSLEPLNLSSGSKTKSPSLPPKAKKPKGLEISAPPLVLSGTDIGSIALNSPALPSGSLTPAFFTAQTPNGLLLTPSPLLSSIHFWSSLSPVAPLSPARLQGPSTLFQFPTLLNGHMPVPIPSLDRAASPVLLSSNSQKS
# In short: as §1
# FEV = biological target: T3, FEV (Homo sapiens, UniProt Q99581 1-238)
# T3 sequence: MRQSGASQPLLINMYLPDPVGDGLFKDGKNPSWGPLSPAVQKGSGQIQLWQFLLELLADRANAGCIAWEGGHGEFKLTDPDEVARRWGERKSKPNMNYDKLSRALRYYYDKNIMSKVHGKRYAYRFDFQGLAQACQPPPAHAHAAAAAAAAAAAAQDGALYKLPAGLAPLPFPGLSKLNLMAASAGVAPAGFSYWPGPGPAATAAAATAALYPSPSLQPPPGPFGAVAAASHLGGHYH
# In short: as §1
# ELK4 = biological target: T4, ELK4 (Homo sapiens, UniProt P28324-2 1-405)
# T4 sequence: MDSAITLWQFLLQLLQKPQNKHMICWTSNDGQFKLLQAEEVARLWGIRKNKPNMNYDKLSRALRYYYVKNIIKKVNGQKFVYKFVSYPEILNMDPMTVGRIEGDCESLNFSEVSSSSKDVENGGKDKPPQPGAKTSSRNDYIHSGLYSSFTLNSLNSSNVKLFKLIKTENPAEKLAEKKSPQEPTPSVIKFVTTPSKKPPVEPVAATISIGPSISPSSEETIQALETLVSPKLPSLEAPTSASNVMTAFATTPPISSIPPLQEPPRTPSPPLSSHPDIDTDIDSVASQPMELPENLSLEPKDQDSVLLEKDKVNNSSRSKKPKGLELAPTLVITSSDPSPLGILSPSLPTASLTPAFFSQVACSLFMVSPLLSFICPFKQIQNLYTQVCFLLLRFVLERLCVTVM
# In short: as §1
# ETV1 = ETV1 (Homo sapiens, UniProt P50549 1-477)
# In short: as §1
# ETV3L = biological target: T5, ETV3L (Homo sapiens, UniProt Q6ZN32 1-361)
# T5 sequence: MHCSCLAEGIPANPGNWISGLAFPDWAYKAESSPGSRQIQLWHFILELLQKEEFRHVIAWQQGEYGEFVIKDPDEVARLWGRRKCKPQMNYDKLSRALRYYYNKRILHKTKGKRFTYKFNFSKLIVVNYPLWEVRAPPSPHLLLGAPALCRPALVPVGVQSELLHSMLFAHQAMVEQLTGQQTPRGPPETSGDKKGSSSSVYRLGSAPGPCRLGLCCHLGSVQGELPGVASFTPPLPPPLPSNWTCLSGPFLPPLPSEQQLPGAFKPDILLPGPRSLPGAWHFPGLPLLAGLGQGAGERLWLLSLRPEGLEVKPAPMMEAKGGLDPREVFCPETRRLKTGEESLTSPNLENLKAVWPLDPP
# In short: as §1
# ETV7 = biological target: T6, ETV7 (Homo sapiens, UniProt Q9Y603 1-341)
# T6 sequence: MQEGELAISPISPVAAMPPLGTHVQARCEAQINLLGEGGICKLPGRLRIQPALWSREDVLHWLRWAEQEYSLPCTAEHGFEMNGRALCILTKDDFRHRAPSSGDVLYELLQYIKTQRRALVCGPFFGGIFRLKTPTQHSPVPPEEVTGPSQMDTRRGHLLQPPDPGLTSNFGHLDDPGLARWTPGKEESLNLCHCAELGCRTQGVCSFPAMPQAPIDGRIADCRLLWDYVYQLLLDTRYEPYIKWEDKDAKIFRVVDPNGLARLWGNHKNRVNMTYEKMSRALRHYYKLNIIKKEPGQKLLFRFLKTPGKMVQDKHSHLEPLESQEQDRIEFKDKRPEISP
# In short: as §1
# CRX = CRX (Homo sapiens, UniProt O43186 1-299)
# In short: as §1
# GABPA = biological target: T7, GABPA (Homo sapiens, UniProt Q06546 1-454)
# T7 sequence: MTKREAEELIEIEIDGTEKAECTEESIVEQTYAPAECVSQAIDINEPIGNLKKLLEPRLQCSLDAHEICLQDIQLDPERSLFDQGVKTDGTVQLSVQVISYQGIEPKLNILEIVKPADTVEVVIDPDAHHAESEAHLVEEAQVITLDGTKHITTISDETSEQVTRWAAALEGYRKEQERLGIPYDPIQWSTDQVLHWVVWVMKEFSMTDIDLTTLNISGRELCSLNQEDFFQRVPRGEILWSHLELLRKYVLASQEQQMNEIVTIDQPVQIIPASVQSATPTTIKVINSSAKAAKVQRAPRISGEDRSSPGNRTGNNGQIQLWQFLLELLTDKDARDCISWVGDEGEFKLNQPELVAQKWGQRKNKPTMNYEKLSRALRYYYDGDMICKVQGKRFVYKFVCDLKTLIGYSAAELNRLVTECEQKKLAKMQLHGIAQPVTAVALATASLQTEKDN
# In short: as §1
# EHF = biological target: T8, EHF (Homo sapiens, UniProt Q9NZC4 1-300)
# T8 sequence: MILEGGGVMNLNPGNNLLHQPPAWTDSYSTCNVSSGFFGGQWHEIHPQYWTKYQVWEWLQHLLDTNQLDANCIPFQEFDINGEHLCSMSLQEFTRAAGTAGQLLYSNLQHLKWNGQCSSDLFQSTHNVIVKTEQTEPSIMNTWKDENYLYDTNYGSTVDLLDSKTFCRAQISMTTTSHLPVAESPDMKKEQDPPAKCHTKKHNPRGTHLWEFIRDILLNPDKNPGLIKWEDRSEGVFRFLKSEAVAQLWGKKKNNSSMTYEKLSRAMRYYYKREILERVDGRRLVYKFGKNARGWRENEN
# In short: as §1
# SPI1 = SPI1 (Homo sapiens, UniProt P17947 1-270)
# In short: as §1
# ELF3 = biological target: T9, ELF3 (Homo sapiens, UniProt P78545 1-371)
# T9 sequence: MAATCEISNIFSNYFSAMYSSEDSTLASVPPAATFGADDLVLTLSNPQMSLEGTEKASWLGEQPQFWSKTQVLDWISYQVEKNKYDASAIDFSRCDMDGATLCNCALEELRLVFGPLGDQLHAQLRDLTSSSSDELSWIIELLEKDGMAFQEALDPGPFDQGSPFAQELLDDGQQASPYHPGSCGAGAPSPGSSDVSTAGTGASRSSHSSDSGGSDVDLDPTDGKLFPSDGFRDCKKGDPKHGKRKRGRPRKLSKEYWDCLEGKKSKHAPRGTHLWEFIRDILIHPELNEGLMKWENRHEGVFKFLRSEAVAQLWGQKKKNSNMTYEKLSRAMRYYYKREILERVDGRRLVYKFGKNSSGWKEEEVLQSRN
# In short: as §1
# ETV2 = biological target: T10, ETV2 (Homo sapiens, UniProt O00321 1-342)
# T10 sequence: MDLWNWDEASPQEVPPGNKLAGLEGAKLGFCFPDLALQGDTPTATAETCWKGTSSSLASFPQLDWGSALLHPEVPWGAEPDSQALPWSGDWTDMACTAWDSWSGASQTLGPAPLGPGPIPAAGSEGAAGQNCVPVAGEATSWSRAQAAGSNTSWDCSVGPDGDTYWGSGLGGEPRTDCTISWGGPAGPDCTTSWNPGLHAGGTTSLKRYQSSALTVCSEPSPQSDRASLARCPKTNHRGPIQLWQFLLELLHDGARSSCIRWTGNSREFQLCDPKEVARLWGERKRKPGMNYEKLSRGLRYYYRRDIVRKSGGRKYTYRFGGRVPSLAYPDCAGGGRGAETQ
# In short: as §1
# ELF1 = ELF1 (Homo sapiens, UniProt P32519 1-619)
# In short: as §1
# ETV1, sequence (P50549 whole entry): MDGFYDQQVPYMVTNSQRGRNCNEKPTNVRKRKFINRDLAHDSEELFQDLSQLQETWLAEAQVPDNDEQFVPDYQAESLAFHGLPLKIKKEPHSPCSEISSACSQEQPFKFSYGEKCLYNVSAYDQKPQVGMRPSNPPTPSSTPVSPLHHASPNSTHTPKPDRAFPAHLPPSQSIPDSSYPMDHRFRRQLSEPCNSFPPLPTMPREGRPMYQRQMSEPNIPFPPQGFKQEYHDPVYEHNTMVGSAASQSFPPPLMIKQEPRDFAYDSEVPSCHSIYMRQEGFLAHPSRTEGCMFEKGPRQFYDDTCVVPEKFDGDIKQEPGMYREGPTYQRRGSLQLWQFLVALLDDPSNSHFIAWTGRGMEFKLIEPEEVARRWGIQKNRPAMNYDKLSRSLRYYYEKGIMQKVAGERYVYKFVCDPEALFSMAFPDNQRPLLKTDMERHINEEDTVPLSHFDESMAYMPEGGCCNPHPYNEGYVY
# CRX, sequence (O43186 whole entry): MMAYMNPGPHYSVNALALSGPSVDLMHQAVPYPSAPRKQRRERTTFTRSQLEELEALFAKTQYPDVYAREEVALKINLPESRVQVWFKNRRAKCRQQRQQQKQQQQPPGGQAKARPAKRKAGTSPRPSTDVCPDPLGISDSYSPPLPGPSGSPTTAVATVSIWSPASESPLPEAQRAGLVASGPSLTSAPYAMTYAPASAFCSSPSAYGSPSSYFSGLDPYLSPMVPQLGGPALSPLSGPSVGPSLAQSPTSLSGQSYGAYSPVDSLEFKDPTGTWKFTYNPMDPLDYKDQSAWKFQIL
# ELF1, sequence (P32519 whole entry): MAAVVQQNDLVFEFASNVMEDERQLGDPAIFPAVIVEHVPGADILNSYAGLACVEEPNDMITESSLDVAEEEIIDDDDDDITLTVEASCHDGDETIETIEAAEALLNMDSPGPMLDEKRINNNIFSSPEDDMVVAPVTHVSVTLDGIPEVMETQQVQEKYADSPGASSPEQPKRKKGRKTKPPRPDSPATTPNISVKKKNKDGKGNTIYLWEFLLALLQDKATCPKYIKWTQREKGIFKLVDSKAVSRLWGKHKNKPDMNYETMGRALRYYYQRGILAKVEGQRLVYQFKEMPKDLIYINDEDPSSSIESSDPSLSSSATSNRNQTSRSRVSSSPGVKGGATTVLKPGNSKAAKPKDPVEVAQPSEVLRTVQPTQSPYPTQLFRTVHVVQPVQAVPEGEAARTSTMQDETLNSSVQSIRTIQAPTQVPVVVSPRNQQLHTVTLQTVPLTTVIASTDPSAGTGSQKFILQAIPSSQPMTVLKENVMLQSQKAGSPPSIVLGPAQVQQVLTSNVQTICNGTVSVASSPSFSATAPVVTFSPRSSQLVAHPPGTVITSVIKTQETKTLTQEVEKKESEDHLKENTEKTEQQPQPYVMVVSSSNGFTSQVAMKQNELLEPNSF
sequence,measurement,setting,value
GTTGCC,binding signal,ELK1,"1.01 fold enrichment (6-mer frequency, TF over GST control)"
same,binding signal,ELK3,"1 fold enrichment (6-mer frequency, TF over GST control)"
same,binding signal,FEV,"1.02 fold enrichment (6-mer frequency, TF over GST control)"
same,binding signal,ELK4,"1.07 fold enrichment (6-mer frequency, TF over GST control)"
same,binding signal,ETV1,"1.05 fold enrichment (6-mer frequency, TF over GST control)"
same,binding signal,ETV3L,"1.03 fold enrichment (6-mer frequency, TF over GST control)"
same,binding signal,ETV7,"1.04 fold enrichment (6-mer frequency, TF over GST control)"
GATTGA,binding signal,ELK1,"1.01 fold enrichment (6-mer frequency, TF over GST control)"
same,binding signal,CRX,"1.11 fold enrichment (6-mer frequency, TF over GST control)"
GTGCAA,binding signal,GABPA,"1.02 fold enrichment (6-mer frequency, TF over GST control)"
same,binding signal,EHF,"1 fold enrichment (6-mer frequency, TF over GST control)"
same,binding signal,SPI1,"1.06 fold enrichment (6-mer frequency, TF over GST control)"
same,binding signal,ELK4,"1.05 fold enrichment (6-mer frequency, TF over GST control)"
same,binding signal,ELF3,"1.07 fold enrichment (6-mer frequency, TF over GST control)"
same,binding signal,ETV1,"1.05 fold enrichment (6-mer frequency, TF over GST control)"
GTAACG,binding signal,ELK4,"1.03 fold enrichment (6-mer frequency, TF over GST control)"
same,binding signal,ETV2,"1.08 fold enrichment (6-mer frequency, TF over GST control)"
GCGTCA,binding signal,ELK4,"1.01 fold enrichment (6-mer frequency, TF over GST control)"
same,binding signal,ETV2,"1.06 fold enrichment (6-mer frequency, TF over GST control)"
GCGTTA,binding signal,ELK3,"1.09 fold enrichment (6-mer frequency, TF over GST control)"
same,binding signal,ELK4,"1.02 fold enrichment (6-mer frequency, TF over GST control)"
same,binding signal,CRX,"1.06 fold enrichment (6-mer frequency, TF over GST control)"
same,binding signal,ETV3L,"1.04 fold enrichment (6-mer frequency, TF over GST control)"
GACCAA,binding signal,ELK1,"1.05 fold enrichment (6-mer frequency, TF over GST control)"
same,binding signal,GABPA,"1.04 fold enrichment (6-mer frequency, TF over GST control)"
same,binding signal,ELF1,"1.02 fold enrichment (6-mer frequency, TF over GST control)"
same,binding signal,ELK4,"1.01 fold enrichment (6-mer frequency, TF over GST control)"
GCCACA,binding signal,ELK1,"1.02 fold enrichment (6-mer frequency, TF over GST control)"
same,binding signal,ELF1,"1.01 fold enrichment (6-mer frequency, TF over GST control)"
same,binding signal,FEV,"1.06 fold enrichment (6-mer frequency, TF over GST control)"
same,binding signal,ELF3,"1.07 fold enrichment (6-mer frequency, TF over GST control)"
same,binding signal,ETV1,"1.08 fold enrichment (6-mer frequency, TF over GST control)"
